Experimental data from PubChem BioAssay.
For part of these data: Results with a measured potency or affinity are listed apart. Results filed as inconclusive are left out. Some of the results follow. Calls of active or inactive are those of the source. Unless noted, how the calls were made is not given here.

Legend:
[1] = cytotoxicity in PAX8-dependent RMG-1 cells, dose response, cell-based, cherry-pick (AID 687029;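 active means signal drop whose fitted half-maximal concentration is at most twice the top valid dose, in every test run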;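 further: cells exposed to compound for 96 hours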)
[2] = cytotoxicity in IOSE-T80 ovarian epithelial cells, dose response, selectivity assay for PAX8 inhibitor project, cell-based, cherry-pick (AID 687032;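 active means fitted half-maximal concentration for viability loss no higher than twice the top valid dose, in every repeat run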;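 further: cells exposed to compound for 96 h before reading; 0% = neutral control wells and -100% = 2 µM mitoxantrone kill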)
[3] = non-specific cell cytotoxicity, dose response, cytotoxicity control for PAX8 inhibitor project, plate reader, dry powder samples (AID 743021)
[4] = A2780 ovarian cancer cell cytotoxicity, dose response, cytotoxicity control, plate reader, dry powder samples (AID 743046);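 further: 0% = neutral control wells and -100% = cytotoxic reference compound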
[5] = IOSE-T80 ovarian epithelial cell cytotoxicity, dose response, cytotoxicity control for PAX8 inhibitor project, plate reader, dry powder samples (AID 743045);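 further: 0% = neutral control median and -100% = positive control median; more negative values mean more cell killing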
[6] = A549 cell cytotoxicity, dose response, cytotoxicity control, plate reader, cherry-pick, antagonist series (AID 743412);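 further: 0% = neutral control wells and -100% = positive control wells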
[7] = HepG2 cell cytotoxicity, dose response, cytotoxicity control, plate reader, cherry-pick, antagonist series (AID 743416);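 further: 0% = neutral control wells and -100% = positive control wells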
[8] = biological target: Melanocortin receptor 4 (Homo sapiens) (UniProt P32245); experiment: MC4R antagonists, dose response, counter-screen for LGR2 antagonist project, cell-based, plate reader, cherry pick (AID 743444)
[9] = IGROV1 ovarian cancer cell cytotoxicity, dose response, PAX8 inhibitor project, plate reader, dry powder samples (AID 743043);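 further: more negative means fewer viable cells or more cytotoxicity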
[10] = cytotoxicity in OVCAR8 ovarian cancer cells, dose response, PAX8 project, cell-based, plate reader, dry powder samples (AID 743197)
[11] = NIH:OVCAR-3 ovarian cancer cell cytotoxicity, dose response, PAX8 inhibitor project, plate reader, dry powder samples (AID 743044); details: max activity: at 35 µM, hits give low values unless noted
[12] = DNA binders by acridine orange displacement, dose response, counter-screen for EWS/Fli inhibitor project, biochemical, fluorescence polarization, cherry-pick (AID 720586;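 active means fitted curve reaches a 35% signal fall AC35 below twice the sample's top valid tested dose, actives reach about 48 µM in these data; inactive means the rest, including activity in the rising direction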;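 further: 0% = neutral control median and -100% = 10 µM mitoxantrone control median; lower polarization ratio signals compound binding to DNA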)
[13] = inhibitors of CMV-promoter luciferase reporter, dose response, counter-screen for Pax8 inhibitor project, cell-based, HEK293, luminescence, dry powder (AID 743020;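 active means signal-lowering compounds whose fitted half-maximal concentration is at or below twice the top tested dose in every run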;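 further: HEK293 cells stably expressing the CMV luciferase reporter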)

NS(=O)(=O)c1ccc(CCN2C(=O)/C(=C\c3ccc(Cl)cc3)SC2=S)cc1
inactive: outcome [1] | outcome [2] | outcome [3] | outcome [4]

COc1cccc(-c2ccc(C3[C@@H]4CN(C(=O)C5CC5)C[C@H]3N4)cc2)c1 (stereo partly specified)
inactive: outcome [1] | outcome [2] | outcome [3] | outcome [5] | outcome [4] | outcome [6] | outcome [7] | outcome [8]

C[C@@H]1CN([C@@H](C)CO)S(=O)(=O)c2ccc(C#Cc3ccccc3F)cc2O[C@H]1CN(C)C(=O)Cc1ccccc1
inactive: outcome [1] | outcome [2] | outcome [9] | outcome [5] | outcome [4]

COc1ccc(NC(=O)Nc2ccc3c(c2)C(=O)N([C@H](C)CO)C[C@H](C)[C@H](CN(C)Cc2ccc(C(F)(F)F)cc2)OCCCC[C@H](C)O3)cc1
inactive: outcome [1] | outcome [2] | outcome [5] | outcome [4]

C[C@H](CO)N1C[C@H](C)[C@@H](CN(C)Cc2ccc(C(F)(F)F)cc2)Oc2ccc(NS(=O)(=O)c3ccc(Cl)cc3)cc2CC1=O
inactive: outcome [1] | outcome [2] | outcome [5] | outcome [4]

O=C(C1CC1)N1C[C@@H]2N[C@H](C1)C2c1ccc(-c2cccc(F)c2)cc1 (stereo partly specified)
inactive: outcome [1] | outcome [2] | outcome [3] | outcome [4]

O=C(Nc1cccc(C(=O)O)c1)Nc1ccc2c(c1)OCO2
inactive: outcome [1] | outcome [2] | outcome [3] | outcome [6] | outcome [7]

Cc1ccc(S(=O)(=O)Nc2ccc3c(c2)C(=O)N([C@H](C)CO)C[C@@H](C)[C@@H](CN(C)Cc2ccc(C(F)(F)F)cc2)OCCCC[C@H](C)O3)cc1
inactive: outcome [1] | outcome [2] | outcome [3] | outcome [5] | outcome [10]

Cn1nnnc1Sc1ncnc2scc(-c3cccc(Br)c3)c12
inactive: outcome [1] | outcome [2] | outcome [3] | outcome [7]

COc1ccc(S(=O)(=O)N(C)C[C@@H]2Oc3ccc(NC(=O)Nc4ccc(C(F)(F)F)cc4)cc3CC(=O)N([C@H](C)CO)C[C@@H]2C)cc1
inactive: outcome [1] | outcome [2] | outcome [3] | activity change, negative = cytotoxicity [4] -15.3% [at 8 µM]

COc1ccccc1C#Cc1ccc([C@H]2[C@H](C#N)N(C(=O)C3CC3)[C@H]2CO)cc1
inactive: outcome [1] | outcome [2] | outcome [9] | outcome [5]

Cc1ccc2nc(-c3ccc(Br)cc3)cn2c1
inactive: outcome [1] | outcome [2] | outcome [6] | outcome [7]

COc1ccc(CN(C)C[C@@H]2OCCCC[C@H](C)Oc3ccc(NC(=O)Nc4ccc(C(F)(F)F)cc4)cc3C(=O)N([C@@H](C)CO)C[C@H]2C)cc1
inactive: outcome [1] | outcome [2] | outcome [9] | outcome [5]

COc1cccc(C#Cc2ccc([C@H]3[C@@H](CO)N(C(=O)C4CCCCC4)[C@H]3C#N)cc2)c1
inactive: outcome [1] | outcome [2] | outcome [9] | outcome [5] | outcome [10]

O=C1CN(S(=O)(=O)Cc2ccccc2)C[C@H]2[C@H](c3ccc(C#Cc4ccc(F)cc4)cc3)[C@H](CO)N12
inactive: outcome [1] | outcome [2] | outcome [9] | outcome [5] | outcome [4] | outcome [10]

COc1ccc(S(=O)(=O)Nc2ccc3c(c2)C(=O)N([C@@H](C)CO)C[C@@H](C)[C@H](CN(C)Cc2ccc(C(F)(F)F)cc2)OCCCC[C@H](C)O3)cc1
inactive: outcome [1] | outcome [2] | outcome [9] | max activity [11] -37.4% | outcome [5] | outcome [4] | outcome [10]

N#C[C@H]1[C@H](c2ccc(C#Cc3ccccc3F)cc2)[C@H](CO)N1C(=O)C1CCC1
inactive: outcome [1] | outcome [2] | outcome [9] | outcome [5] | outcome [4] | outcome [10]

O=C(C[C@H]1C[C@@H]2c3cc(NS(=O)(=O)c4ccc(F)cc4)ccc3O[C@@H]2[C@@H](CO)O1)N1CCc2ccccc2C1
inactive: outcome [1] | outcome [2] | outcome [9] | outcome [5] | outcome [4]

Oc1c(Cl)cc(Cl)c(Cl)c1Cc1c(O)c(Cl)cc(Cl)c1Cl
inactive: outcome [1] | AC35 [12] | outcome [3]

COc1ccccc1S(=O)(=O)N(C)C[C@H]1Oc2cc(C#CCC3CCCC3)ccc2S(=O)(=O)N([C@@H](C)CO)C[C@H]1C
inactive: outcome [1] | outcome [2] | outcome [9] | max activity [11] 9.23% [at 16 µM, hits give low values] | outcome [5] | outcome [4] | outcome [10]

CCCC#Cc1ccc([C@H]2[C@@H](C#N)N(C(=O)C3CCCCC3)[C@H]2CO)cc1
inactive: outcome [1] | outcome [2] | outcome [9] | outcome [5]

C[C@@H]1CN([C@H](C)CO)C(=O)c2cc(NS(=O)(=O)c3ccccc3)ccc2O[C@@H](C)CCCCO[C@H]1CN(C)Cc1ccc(C(F)(F)F)cc1
inactive: outcome [1] | outcome [2] | outcome [3] | outcome [4]

COc1ccc(S(=O)(=O)Nc2ccc3c(c2)C(=O)N([C@H](C)CO)C[C@H](C)[C@@H](CN(C)S(=O)(=O)c2ccc(Cl)cc2)OCCCC[C@H](C)O3)cc1
inactive: outcome [1] | outcome [2] | outcome [5]

COc1ccccc1C#Cc1ccc([C@H]2[C@H](C#N)N(C(=O)C3CCC3)[C@H]2CO)cc1
inactive: outcome [1] | outcome [2] | outcome [9] | outcome [4]

C[C@@H]1CN([C@@H](C)CO)C(=O)Cc2cc(NC(=O)Cc3ccccc3)ccc2O[C@H]1CN(C)Cc1ccc(-c2ccccc2)cc1
inactive: outcome [1] | outcome [2] | outcome [9] | max activity [11] -33% | outcome [5] | outcome [4] | outcome [10]

C#CC(=O)N(c1ccc(OC)cc1OC)C(C(=O)NC1CCCC1)c1cccs1 (stereo unspecified)
inactive: outcome [1] | outcome [13]

Cc1ccc(C(=O)O/N=C(\N)c2ccccn2)cc1
inactive: outcome [1] | outcome [13]

CCOc1ccc(NC(=O)Nc2cccc(C(=O)O)c2)cc1
inactive: outcome [1] | outcome [13]
